# Screens: PubChem, National Center for Advancing Translational Sciences (NCATS)
# Sampled rows, rich in hits. Any-hit rate of the full collection: about 4.2%.
# Sfp inh: blocks B. subtilis Sfp PPTase activity | Q9F4F7 | Biochemical Sfp PPTase activity, qHTS | Potency, µM, without a hit: largest response in the series, negative = inhibition, hits mostly inhibitors | 310,000 tested, 3.5% active;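 also: the enzyme is Sfp with the accession as filed and its product quenches rhodamine fluorescence; 0% = enzyme reaction without inhibitor and -100% = no enzyme wells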
#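 Buffer: 50 mM Hepes-Na pH 7.6, 10 mM MgCl2, 0.01% Nonidet P-40, 0.01% BSA. Enzyme 15 nM, pre-exposed to compound 15 min; substrates then added and fluorescence change tracked over 30 min.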
# PLK1 PBD inh: inhibitors of human PLK1 polo-box domain binding; P53350; Plk1 PBD binding of FITC phosphopeptide, fluorescence polarization; Potency, µM, for inactives: max response, negative = inhibition, actives largely listed as inhibitors; 360,000 tested, 2.8% active; also: series mostly up to about 57 µM; nearly all actives have a fitted effect of over 65% in size
# ALOX12 inh: ALOX12 (human) lipoxygenase inhibition; P18054; 580,000 tested, 1.1% active; Potency, µM (series often up to 108 µM), inactives show at the top dose activity change, negative = inhibition, hits mostly inhibitors; AID 1671190; purified 12hLO, xylenol orange hydroperoxide absorbance
# Target sequence (P18054 whole entry, looked up): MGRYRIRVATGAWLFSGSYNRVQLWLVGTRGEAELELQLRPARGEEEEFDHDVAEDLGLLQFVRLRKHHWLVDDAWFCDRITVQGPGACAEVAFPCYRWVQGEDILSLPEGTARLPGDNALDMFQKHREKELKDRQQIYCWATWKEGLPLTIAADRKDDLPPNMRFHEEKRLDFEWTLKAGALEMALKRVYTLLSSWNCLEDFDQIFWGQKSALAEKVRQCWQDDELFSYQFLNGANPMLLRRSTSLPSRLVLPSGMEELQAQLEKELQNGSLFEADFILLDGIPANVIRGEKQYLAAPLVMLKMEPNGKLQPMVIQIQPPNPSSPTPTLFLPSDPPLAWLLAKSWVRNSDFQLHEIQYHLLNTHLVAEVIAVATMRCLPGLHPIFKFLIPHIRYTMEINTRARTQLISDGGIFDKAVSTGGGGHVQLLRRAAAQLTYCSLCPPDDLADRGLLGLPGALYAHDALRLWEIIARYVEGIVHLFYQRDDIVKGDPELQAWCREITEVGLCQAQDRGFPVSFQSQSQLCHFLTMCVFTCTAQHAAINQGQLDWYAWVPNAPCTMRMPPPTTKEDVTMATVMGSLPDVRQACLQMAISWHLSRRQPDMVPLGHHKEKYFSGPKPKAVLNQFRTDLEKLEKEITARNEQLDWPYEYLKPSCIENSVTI
#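 Purified human 12hLO at 150 nM in 25 mM Hepes, 0.01% Triton X-100, pH 7.0, preincubated 15 min at room temperature with compound. Reaction started with 40 uM arachidonic acid, 30 min at room temperature. Hydroperoxide measured by Fe-xylenol orange, 573/405 nm absorbance ratio.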
# VDR inh: blocks the human vitamin D receptor; P11473; VDR-SRC2-3 peptide fluorescence polarization, 2 h; Potency, µM, for the others: max response, negative = inhibition, usual class: inhibitors; 400,000 tested, 0.93% active
#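 Fluorescence polarization assay measuring small-molecule disruption of VDR binding to the coregulator peptide SRC2-3. Compounds were pin-transferred (23 nl) into the reagent mix and incubated 2 h at room temperature before reading.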
# * hit, by the source's call; ? = inconclusive; . = no result shown; ! = not confirmed by another sample; [ ] = remark or other dose. Calls follow the shape of the dose curve; as a rule, active = well fitted curve in the direction sought with a large enough effect; inconclusive = small, poorly fitted or top-dose-only effect, or another doubt; inactive = no such curve, though single readings can be large; an effect the other way counts as inactive or inconclusive. Unless noted, % is scaled to controls: 0 for no effect and ±100 for the full control effect; potency is read from the fitted curve at half-maximal effect.
SMILES,Sfp inh,PLK1 PBD inh,ALOX12 inh,VDR inh
CCCC(=O)N(c1ccc2oc(=O)sc2c1)S(=O)(=O)c1cccs1,?,-21.1%,?,?
CC(=O)Nc1cccc(-c2csc(Nc3ccccn3)n2)c1,89.1µM*,-0.8%,-17.1%,10.7%
O=C(/C=C/c1ccccc1Cl)c1cccc(O)c1,.,.,-74.1%,.
CCOCC(=O)Nc1nnc(Cc2ccc(OC)c(OC)c2)s1,-2.5%,26.7µM*,?,-21.2%
FC(F)Sc1ccc(N=C2NN=C(c3ccc4c(c3)OCCO4)CS2)cc1,-0.1%,-29.5%,?,-18.4%
COc1ccc(/C=C2/SC(=O)N(CC(O)Cn3c4ccccc4c4ccccc43)C2=O)cc1 (stereo not given),10.4%,29.9µM*,-12.8%,?
O=C(COc1ccccc1)NCCSCc1ccccc1Cl,-14.3%,-5.6%,3.8%,8.6%
Clc1ccc(CNC2=NCCNC23CCOCC3)cc1,.,.,-7.4%,.
Cc1nc(-c2ccc(F)cc2)sc1CCNC(=O)c1ccc(OC(C)C)cc1,.,.,-26.7%,-4.3%
O=C(O)COc1ccccc1/C=C1\SC(=O)N(Cc2ccc(F)cc2)C1=O,-4.0%,-24.8%,?,?
O=C(Nc1ccc(Cl)c(Cl)c1)c1ccc(Cl)c(Cl)c1,1.9%,-5.1%,0.0%,-10.6%
CC(C)NC(=O)N1CCC(N2CC3CC(C2)[C@H]2CCCC(=O)N2C3)CC1 (stereo not given in full),.,.,10.3%,.
Cc1ccc(N2C(=O)/C(=C/c3ccco3)SC2=S)cc1,?,-8.7%,17.8µM*,-5.9%
O=C(O)c1ccc(-c2ccc(-c3ccccc3)cc2)o1,?,.,.,89.1µM*
CCC(C)(C)c1ccc2c(C(=O)N3C[C@H](N)C[C@H]3C(=O)NC)csc2c1,.,.,12.6µM*,.
COc1ccc(-c2nnc3sc(-c4ccccn4)nn23)cc1,10.8%,.,.,.
O=C1C=CC(=O)N1N(c1ccccc1)c1ccccc1,31.6µM*,4.74µM*,35.5µM*,12.6µM*
CCC(C)(C)n1nnnc1C(c1ccccc1)N1CCc2ccccc2C1 (stereo not given),14.7%,-2.3%,23.1%,-6.2%
COc1ccc(C2Nc3ccccc3C(=O)N2Cc2ccco2)cc1COc1ccc(F)cc1 (stereo not given),39.8µM*,-19.2%,-4.0%,-4.6%
CCC1=C(OC(=O)N(CC)CC)N2C(=O)OC(=NCCOC)[C@]2(C)[C@H]2C1=CC[C@H]1C(=O)N(CC(=O)OC)C(=O)[C@H]12,5.2%,.,.,.
CCCCOC(=O)CNc1n[nH]c(=S)[nH]c1=O,56.2µM*,-2.2%,-20.5%,-7.9%
Cc1ccc(NC(=O)CN2C(=O)S/C(=C\c3ccc(C(=O)O)cc3)C2=O)cc1,-7.0%,-15.8%,0.2%,-13.5%
COc1ccc(/C=C/C(=O)OCC(=O)Nc2ccc(N3CCOCC3)cc2)cc1,-9.8%,-16.2%,-14.6%,-10.1%
CCCCN(CCCC)Cc1cc(=O)oc2cc(C)c(O)cc12,.,.,39.8µM*,.
COc1cc(/C=N/OCCOc2ccc(C#N)cc2)cc(Cl)c1OC,.,.,-0.5%,.
SMILES,Sfp inh,PLK1 PBD inh,ALOX12 inh,VDR inh
CCCCn1c(N)c(N(CCC(C)C)C(=O)C2CC(=O)N(c3ccc4c(c3)OCCO4)C2)c(=O)[nH]c1=O (stereo not given),10.9%,11.9µM*,-17.3%,18.8%
Cc1ccc(NC(=O)C(c2ccc(Cl)cc2Cl)N2CCCC2)cc1 (stereo not given),-2.4%,5.3%,-0.1%,-17.4%
COc1cc(/C=C(\C#N)C(=O)NCc2ccccc2)ccc1OCc1ccc(C(=O)O)cc1,8.2%,18.9µM*,-21.2%,?
CC(OC(=O)c1cccs1)C(=O)NC1CCCCC1C (stereo not given),.,-9.8%,0.0%,-5.7%
COC(=O)[C@H]1[C@H]2C[C@@H]3c4[nH]c5ccccc5c4CCN3C[C@H]2C[C@@H](OC(=O)c2cc(OC)c(OC)c(OC)c2)[C@@H]1OC,29.4%,.,2.7%,35.5µM*
O=c1[nH]nc(Sc2ncc([N+](=O)[O-])s2)n1-c1ccc2c(c1)OCCO2,.,.,-24.6%[57.4 µM],.
Cc1ccc(S(=O)(=O)CCNC(=O)Cc2ccccc2)cc1,22.0%,9.47µM*,-2.4%,56.2µM*
O=C(O)c1cc2n(n1)C(C(F)(F)F)CC(c1ccccc1)N2 (stereo not given),22.8%,-4.1%,?,4.3%
NC(=O)SCC(=O)Nc1ccccc1C(=O)O,17.8µM*,-13.4%,0.4%,79.4µM*
O=C(CSc1nc2ccccc2c(=O)[nH]1)c1ccc(O)c(O)c1,-12.6%,-17.2%,?,10.3%
CCOC(=O)C(=O)Nc1nccs1,-0.6%,-4.5%,-12.0%,3.9%
CCCCN(C(=O)C1CC(=O)N(c2ccc3c(c2)OCCO3)C1)c1c(N)n(CC(C)C)c(=O)[nH]c1=O (stereo not given),.,-7.3%,-32.2%,9.4%
CC(=O)c1ccc(N2CCN(S(=O)(=O)c3cccc4nsnc34)CC2)cc1,13.7%,26.7µM*,-4.5%,-6.3%
CC1CCCCC1NC(=O)CSc1nnc(-c2ccco2)n1C (stereo not given),.,-6.9%,?,-13.8%
CC(=O)Nc1cc(-c2ccc(CO)cc2)cn2c(-c3ccc(F)cc3)cnc12,.,?,44.7µM*,.
COCCNC(=S)N/N=C/c1ccc(N2CCOCC2)cc1,-27.2%,5.7%,?,-0.1%
CCn1c(=O)c2c(n3c(=S)[nH]nc13)-c1ccccc1CC21CCCCC1,17.8µM*,?,14.1µM*,-15.8%
C(=N\NC1=Nc2cccc3cccc1c23)/c1ccccn1,44.7µM*,7.6%,-20.1%,-12.7%
CCN(Cc1ccccc1)C(=O)CCS(=O)(=O)c1cc2c(cc1Cl)NC(=O)CO2,-1.7%,-21.7%,26.6%,-12.2%
COc1ccc(OC)c(C(=O)c2c(C)oc3cc([N+](=O)[O-])c(O)c([N+](=O)[O-])c23)c1,56.2µM*,-11.5%,?,-1.9%
Cc1ccccc1-c1nc(CS(=O)CC(=O)NC2CCCCC2)c(C)o1 (stereo not given),2.3%,-15.9%,-4.8%,-4.5%
COc1ccc(CC(=O)NNC(=O)c2ccccn2)cc1,22.6%,-11.6%,35.8%,2.2%
O=C(CN1CCCCCC1)N1c2ccccc2C=Cc2ccccc21,3.9%,-4.3%,-16.9%,3.3%
COc1ccc(NC(=O)/C(Cl)=C(/Cl)S(=O)Cc2ccccc2Cl)cn1 (stereo not given),22.4µM*,1.5µM*,.,?
O=C(Nc1ccc(C(=O)N2CCCC2)cc1)c1ccccc1Br,10.5%,-10.8%,?,4.1%
SMILES,Sfp inh,PLK1 PBD inh,ALOX12 inh,VDR inh
COc1ccc(-c2nn(-c3ccc(F)cc3)c(OC(C)=O)c2-c2ccc(NC(C)=O)cc2)cc1OC,.,.,11.2µM*,.
O=c1c(O)cc(C2Oc3cc(O)cc(O)c3CC2O)cc2c(C3Oc4cc(O)cc(O)c4CC3O)cc(O)c(O)c12 (stereo not given),7.08µM*,.,.,3.55µM*
CCN(CC)C(=O)c1sc(N)c(C#N)c1C,-17.4%,23.8µM*,-2.4%,11.4%
O=C(NCc1ccc(Cl)cc1)C1CCCN(c2ncnc3c2nc2n3CCCCC2)C1 (stereo not given),5.0%,-3.8%,-19.5%,-16.5%
CCc1ccc(OCC(=O)NNC(=O)c2nn(CC)c(=O)c3ccccc23)cc1,13.4%,-3.2%,10.0%,7.0%
O=C(Cn1c2ccccc2c(=O)c2ccccc21)N/N=C/c1cc([N+](=O)[O-])ccc1N1CCCCCC1,11.2µM*,-1.4%,12.6%,-1.4%
O=C(N/N=C/c1ccc(N2CCOCC2)s1)c1ccccc1Cl,-30.0%,23.8µM*,-26.6%,?
CN1/C(=C\C=C2/SC(=S)N(CC(=O)O)C2=O)C(C)(C)c2ccccc21,22.4µM*,112.5%,-14.6%,0.3%
CC(C)c1nnc(NC(=O)CSc2nc3ccccc3s2)s1,8.6%,-21.9%,0.0%,5.2%
CN(Cc1ccccc1)C(=S)Nc1cccnc1,9.0%,21.2µM*,17.4%,-14.9%
N#Cc1cc2cc3c(cc2nc1N1CCCCC1)OCCO3,28.2µM*,-16.2%,?,-4.5%
CCOc1ccc(-c2nc(=S)[nH][nH]2)cc1,?,-19.6%,25.1µM*,-8.8%
